{"source": "PubChem BioAssay (NCATS)", "key": {"[1]": {"target": "Calcium and integrin-binding protein 1 (Homo sapiens) (UniProt Q99828)", "sequence (Q99828 whole entry, looked up)": "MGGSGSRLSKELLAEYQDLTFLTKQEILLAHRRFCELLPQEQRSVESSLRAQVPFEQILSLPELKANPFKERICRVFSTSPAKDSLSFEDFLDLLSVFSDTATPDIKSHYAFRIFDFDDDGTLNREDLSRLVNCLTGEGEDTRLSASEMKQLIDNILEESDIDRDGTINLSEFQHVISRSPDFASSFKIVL", "experiment": "Primary qHTS for Identification of Calcium Integrin Binding Protein 1 (CIB1) Competitor (AID 1508620; active = well fitted curve in the direction sought with a large enough effect; an effect the other way counts as inactive or inconclusive; also: potency is read from the fitted curve at half-maximal effect;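 as to activity change, negative = inhibition: GST tagged CIB1 binding a fluorescein labelled alphaIIb integrin peptide tracer; top concentration of the series differs between compounds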)", "details": "CIB1-GST / FITC-alphaIIb peptide fluorescence polarization; series mostly up to 114 µM", "in_short": "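Fluorescence polarization competition: CIB1-GST (1 uM final) preincubated with compound 15 min at room temperature, then FITC-labeled alphaIIb peptide (100 nM final) added for another 15 min. Polarization read at Ex 480/Em 540.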"}, "[2]": {"experiment": "Primary qHTS for small molecule stabilizers of the endoplasmic reticulum resident proteome: Secreted ER Calcium Modulated Protein (SERCaMP) assay (AID 1508630; active = well fitted curve in the direction sought with a large enough effect; an effect the other way counts as inactive or inconclusive)", "details": "SH-SY5Y GLuc-SERCaMP (Gaussia luciferase released on ER calcium loss) secretion, thapsigargin, luminescence; series mostly up to 38.4 µM", "in_short": "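GLuc-SERCaMP-expressing SH-SY5Y cells, pretreated 16 h with compound, are challenged with thapsigargin to empty ER calcium stores; after 4 h, coelenterazine is added directly to the medium and luminescence is imaged.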"}, "[3]": {"experiment": "A High-Content qHTS Against Drug Library for the Identification of Small Molecules that Inhibit DYT1 Early Onset Primary Dystonia-Associated Cell Pathology (AID 1645839)", "details": "HEK293 Flp-In EGFP-delE TorsinA, punctate imaging, 48 h; series mostly up to 46.1 µM", "in_short": "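Readout: %pathology, the punctate EGFP-TorsinA distribution from imaging, as the primary channel and cell count as the toxicity counterscreen. HEK293 Flp-In cells expressing delE TorsinA were induced with tetracycline and treated with compound for 48 h.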"}, "[4]": {"experiment": "Primary qHTS for inhibitors of La Crosse Virus (LACV) - induced cell death in SH-SY5Y cells (AID 1508616; active = well fitted curve in the direction sought with a large enough effect; an effect the other way counts as inactive or inconclusive;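 also: top concentration of the series differs between compounds; higher means more rescue of cells from virus-induced death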)", "details": "SH-SY5Y LACV cytopathicity rescue, ATP luminescence, 6 d; series mostly up to 4.29 µM", "in_short": "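Readout was luminescence from ATPLite 1step added after a 6-day LACV infection (0.01 MOI) of SH-SY5Y cells that had received pin-transferred compound 24 hr after seeding.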"}, "[5]": {"experiment": "Cytotoxicity counterscreen for inhibitors of SARS-CoV-2 cell entry (AID 1645845); also: nearly all actives have a fitted effect of over 50% in size; also: potency is read from the fitted curve at half-maximal effect", "details": "cell viability (SARS-CoV-2 entry assay cells); series mostly up to 57.1 µM", "in_short": "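Expi293F/hACE2 cells seeded overnight; cpd pin-transferred in DMSO, 1 h preincubation, + media, 48 h 37 C 5% CO2; ATPLite 1step luminescence; normalized to cells and no cells.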"}, "[6]": {"experiment": "Primary qHTS to identify inhibitors of SARS-CoV-2 cell entry (AID 1645846); also: nearly all actives have a fitted effect of over 45% in size", "details": "SARS-CoV-2 pseudovirus cell entry assay, luminescence; activity change, negative = inhibition: at 57.1 µM (top of the series) unless noted; series mostly up to 57.1 µM", "in_short": "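HEK293 cells stably expressing human ACE2, pre-treated 1 h with compound, then infected with MLV particles pseudotyped with Wuhan-Hu-1 spike (C-terminal 19-aa truncation). Luciferase luminescence after 48 h at 37 °C, normalised to spike PP and bald PP.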"}, "[7]": {"experiment": "Primary qHTS for inhibitors of nuclear receptor binding SET domain protein 2 (NSD2) in an isogenic RCH-ACV NSD2 p.E1099K mutant (9B) (AID 1645876; active = well fitted curve in the direction sought with a large enough effect; an effect the other way counts as inactive or inconclusive; also: nearly all actives have a fitted effect of over 70% in size; also: potency is read from the fitted curve at half-maximal effect)", "details": "RCH-ACV NSD2 E1099K (9B) viability, CellTiter-Glo, 72 h; series mostly up to 44.9 µM"}, "[8]": {"experiment": "Counterscreen qHTS for small molecule stabilizers of the endoplasmic reticulum resident proteome: GLuc-NoTag assay (AID 1508627; active = well fitted curve in the direction sought with a large enough effect; an effect the other way counts as inactive or inconclusive; also: potency is read from the fitted curve at half-maximal effect)", "details": "Gaussia luciferase NoTag secretion counterscreen, luminescence, thapsigargin 100 nM for final 4 h; series mostly up to 76.4 µM", "in_short": "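SH-SY5Y cells stably expressing constitutively secreted GLuc (no SERCaMP tag) were pre-incubated 5 h, treated with compound for 19 h, then 100 nM thapsigargin for 4 h at 37C; medium GLuc read by coelenterazine luminescence.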"}, "[9]": {"experiment": "Confirmatory qHTS for small molecule stabilizers of the endoplasmic reticulum resident proteome: Secreted ER Calcium Modulated Protein (SERCaMP) assay (AID 1508628; active = well fitted curve in the direction sought with a large enough effect; an effect the other way counts as inactive or inconclusive; also: nearly all actives have a fitted effect of over 40% in size)", "details": "SERCaMP secreted luciferase ER calcium/proteostasis reporter; series mostly up to 76.3 µM", "in_short": "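We seeded SH-SY5Y-GLuc-SERCaMP cells, added compounds (three concentrations in the primary run, eleven up to 76.6 uM in confirmation), incubated 16 h, depleted ER calcium with thapsigargin, and read luciferase 4 h later.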"}, "[10]": {"target": "Cytochrome P450 2D6 (Homo sapiens) (UniProt P10635)", "sequence (P10635 whole entry, looked up)": "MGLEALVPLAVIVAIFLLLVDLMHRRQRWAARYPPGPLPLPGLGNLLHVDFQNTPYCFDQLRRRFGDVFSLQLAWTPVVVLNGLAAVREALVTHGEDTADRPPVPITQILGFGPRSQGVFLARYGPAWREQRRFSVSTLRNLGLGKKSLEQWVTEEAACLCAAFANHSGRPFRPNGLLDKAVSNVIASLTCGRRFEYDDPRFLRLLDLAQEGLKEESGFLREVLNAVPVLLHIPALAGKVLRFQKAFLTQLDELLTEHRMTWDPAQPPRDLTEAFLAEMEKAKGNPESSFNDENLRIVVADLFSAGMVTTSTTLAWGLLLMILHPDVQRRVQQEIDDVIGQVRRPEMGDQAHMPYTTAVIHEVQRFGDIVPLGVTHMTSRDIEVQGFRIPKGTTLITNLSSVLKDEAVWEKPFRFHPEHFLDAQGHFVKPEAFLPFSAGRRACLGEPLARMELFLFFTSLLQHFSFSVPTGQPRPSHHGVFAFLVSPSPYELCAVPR", "experiment": "Cytochrome P450 family 2 subfamily D member 6 (CYP2D6) small molecule antagonists: luciferase biochemical (cell-free) qHTS assay (AID 1645840; active = well fitted curve in the direction sought with a large enough effect in the repeat runs; an effect the other way counts as inactive or inconclusive; also: nearly all actives have a fitted effect of over 55% in size; also: potency is read from the fitted curve at half-maximal effect)", "details": "P450-Glo CYP2D6 enzyme, luciferin luminescence, 1 h; series mostly up to 57.4 µM", "in_short": "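P450-Glo luminescent screen: recombinant CYP2D6 enzyme–proluciferin substrate mix preincubated with compound 10 min at room temperature, then NADPH regeneration added for 1 h at room temperature. Detection reagent added for 20 min; luciferin light read as relative luminescence units.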"}, "[11]": {"target": "Cytochrome P450 2C9 (Homo sapiens) (UniProt P11712)", "sequence (P11712 whole entry, looked up)": "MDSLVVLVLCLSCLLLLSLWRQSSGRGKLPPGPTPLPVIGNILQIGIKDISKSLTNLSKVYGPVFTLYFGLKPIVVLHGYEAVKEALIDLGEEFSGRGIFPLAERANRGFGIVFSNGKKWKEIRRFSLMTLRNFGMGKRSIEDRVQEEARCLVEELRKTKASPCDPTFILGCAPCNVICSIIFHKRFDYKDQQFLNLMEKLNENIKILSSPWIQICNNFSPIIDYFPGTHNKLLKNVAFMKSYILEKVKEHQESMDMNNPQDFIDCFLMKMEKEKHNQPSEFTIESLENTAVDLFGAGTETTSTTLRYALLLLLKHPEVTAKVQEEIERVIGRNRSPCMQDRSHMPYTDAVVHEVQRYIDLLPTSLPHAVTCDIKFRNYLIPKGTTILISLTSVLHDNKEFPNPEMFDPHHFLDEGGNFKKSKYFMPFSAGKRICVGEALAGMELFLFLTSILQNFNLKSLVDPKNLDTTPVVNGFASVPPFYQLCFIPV", "experiment": "Cytochrome P450 family 2 subfamily C member 9 (CYP2C9) small molecule antagonists: luciferase biochemical (cell-free) qHTS assay (AID 1645842; active = well fitted curve in the direction sought with a large enough effect in the repeat runs; an effect the other way counts as inactive or inconclusive; also: nearly all actives have a fitted effect of over 55% in size; also: potency is read from the fitted curve at half-maximal effect)", "details": "P450-Glo CYP2C9 enzyme assay, luciferin luminescence; series mostly up to 57.4 µM", "in_short": "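Luminescence, after 20 min with luciferin detection reagent, reflected CYP2C9 turnover during a 1 h NADPH-driven reaction at 37C. Enzyme-substrate mix contained 0.4% bovine serum albumin and was preincubated with compound 10 min at room temperature.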"}, "[12]": {"experiment": "Cell Viability qHTS for small molecule stabilizers of the endoplasmic reticulum resident proteome (AID 1508629; active = well fitted curve in the direction sought with a large enough effect; an effect the other way counts as inactive or inconclusive;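 also: potency is read from the fitted curve at half-maximal effect; compound exposure about 46 h in total before the viability read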)", "details": "cell viability counter-screen, 100 nM thapsigargin for final 4 h"}, "[13]": {"target": "N-terminal Xaa-Pro-Lys N-methyltransferase 1 (Homo sapiens) (UniProt Q9BV86)", "sequence (Q9BV86 whole entry, looked up)": "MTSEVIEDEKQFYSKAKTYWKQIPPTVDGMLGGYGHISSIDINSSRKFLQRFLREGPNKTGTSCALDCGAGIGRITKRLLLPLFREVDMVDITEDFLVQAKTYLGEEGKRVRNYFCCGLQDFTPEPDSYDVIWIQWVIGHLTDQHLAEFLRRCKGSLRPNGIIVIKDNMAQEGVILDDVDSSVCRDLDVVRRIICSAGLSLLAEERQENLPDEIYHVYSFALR", "experiment": "Confirmatory qHTS for Inhibitors of N-terminal methyltransferase 1 (NTMT1): MTaseGlo Assay (AID 1645874; active = well fitted curve in the direction sought with a large enough effect; an effect the other way counts as inactive or inconclusive; also: potency is read from the fitted curve at half-maximal effect; nearly all actives have a fitted effect of over 65% in size)", "details": "NTMT1 enzyme, MTase-Glo SAH luminescence; series mostly up to 204 µM", "in_short": "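Preincubation of NTMT1 (125 nM) plus SAM (100 uM) with test compounds lasted 15 min; methylation of 1 uM SPKRIA then proceeded 30 min in the dark at room temperature. Luciferase signal reported SAH produced.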"}, "[14]": {"target": "Cytochrome P450 3A4 (Homo sapiens) (UniProt P08684)", "sequence (P08684 whole entry, looked up)": "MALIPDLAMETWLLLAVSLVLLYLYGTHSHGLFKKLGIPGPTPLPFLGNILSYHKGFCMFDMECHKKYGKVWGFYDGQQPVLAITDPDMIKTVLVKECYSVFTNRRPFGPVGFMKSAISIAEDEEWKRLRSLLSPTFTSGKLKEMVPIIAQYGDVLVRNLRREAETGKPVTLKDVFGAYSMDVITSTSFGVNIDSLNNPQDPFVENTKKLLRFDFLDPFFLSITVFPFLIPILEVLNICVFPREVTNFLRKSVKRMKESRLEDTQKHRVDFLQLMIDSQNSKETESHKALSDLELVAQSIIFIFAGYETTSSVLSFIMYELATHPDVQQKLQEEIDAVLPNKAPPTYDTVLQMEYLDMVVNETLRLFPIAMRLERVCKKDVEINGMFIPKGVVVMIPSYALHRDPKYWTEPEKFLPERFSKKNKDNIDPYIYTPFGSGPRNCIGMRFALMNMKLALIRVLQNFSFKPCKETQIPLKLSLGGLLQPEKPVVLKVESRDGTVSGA", "experiment": "Cytochrome P450 family 3 subfamily A member 4 (CYP3A4) small molecule antagonists: luciferase qHTS assay (AID 1645841; active = well fitted curve in the direction sought with a large enough effect in the repeat runs; an effect the other way counts as inactive or inconclusive; also: nearly all actives have a fitted effect of over 45% in size)", "details": "P450-Glo CYP3A4 enzyme assay, luciferin luminescence; series mostly up to 57.4 µM", "in_short": "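P450-Glo CYP3A4 enzyme with proluciferin substrate was preincubated with DMSO-dissolved compounds for 10 min at room temperature. NADPH regeneration solution started a 1 h reaction. Detection reagent stopped it, and luminescence was read after 20 min.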"}}, "note": "Inconclusive results are not listed. Entries that show only a call come without a potency. Activity calls are given as the source filed them. Unless noted, calls follow the shape of the full dose curve. Square brackets hold non-standard residues; d marks the D form. Peptide text beside a SMILES is read from it. * marks the point of attachment. Sta = CC(C)C[C@H](N)[C@@H](O)CC(=O)O; Isovaleryl = CC(C)CC(=O)*"}
{"smiles": "CC(C)=C[C@@H]1[C@@H](C(=O)OCc2coc(Cc3ccccc3)c2)C1(C)C", "values": [{"measurement": "Potency", "setting": "[1]", "value": "inactive"}, {"measurement": "outcome", "setting": "[2]", "value": "inactive"}, {"measurement": "outcome", "setting": "[3]", "value": "inactive"}]}
{"smiles": "COc1ccc(CN2CCNCC2)c(OC)c1OC", "values": [{"measurement": "outcome", "setting": "[4]", "value": "inactive"}, {"measurement": "Potency", "setting": "[1]", "value": "inactive"}, {"measurement": "outcome", "setting": "[3]", "value": "inactive"}, {"measurement": "Potency", "setting": "[5]", "value": "inactive"}, {"measurement": "Potency", "setting": "[6]", "value": "inactive"}, {"measurement": "Potency", "setting": "[7]", "value": "inactive"}]}
{"smiles": "Cc1c(Cl)c(=O)oc2cc(OP(=O)(OCCCl)OCCCl)ccc12", "values": [{"measurement": "Potency", "setting": "[1]", "value": "inactive"}, {"measurement": "Potency", "setting": "[8]", "value": "inactive"}, {"measurement": "Potency", "setting": "[9]", "value": "inactive"}, {"measurement": "Potency", "setting": "[10]", "value": "1.55 µM (active)"}, {"measurement": "Potency", "setting": "[11]", "value": "1.23 µM (active)"}, {"measurement": "Potency", "setting": "[5]", "value": "inactive"}, {"measurement": "Potency", "setting": "[6]", "value": "inactive"}]}
{"smiles": "CC[n+]1c(-c2ccccc2)c2cc(N)ccc2c2ccc(N)cc21", "values": [{"measurement": "outcome", "setting": "[4]", "value": "inactive"}, {"measurement": "Potency", "setting": "[8]", "value": "20 µM (active)"}, {"measurement": "Potency", "setting": "[12]", "value": "3.16 µM (active)"}, {"measurement": "outcome", "setting": "[3]", "value": "inactive"}, {"measurement": "Potency", "setting": "[7]", "value": "5.96 µM (active)"}]}
{"smiles": "Oc1ccc([C@H]2CNCc3c2ccc(O)c3O)cc1O", "values": [{"measurement": "outcome", "setting": "[4]", "value": "inactive"}, {"measurement": "outcome", "setting": "[2]", "value": "inactive"}, {"measurement": "Potency", "setting": "[10]", "value": "inactive"}, {"measurement": "Potency", "setting": "[11]", "value": "8.71 µM (active)"}, {"measurement": "Potency", "setting": "[5]", "value": "inactive"}, {"measurement": "activity change, negative = inhibition", "setting": "[6]", "value": 1.13, "unit": "%"}, {"measurement": "Potency", "setting": "[13]", "value": "18.3 µM (active)"}]}
{"smiles": "COP(=O)(OC)OC=C(Cl)Cl", "values": [{"measurement": "outcome", "setting": "[4]", "value": "inactive"}, {"measurement": "Potency", "setting": "[1]", "value": "inactive"}, {"measurement": "outcome", "setting": "[3]", "value": "inactive"}, {"measurement": "Potency", "setting": "[11]", "value": "inactive"}, {"measurement": "Potency", "setting": "[5]", "value": "inactive"}, {"measurement": "activity change, negative = inhibition", "setting": "[6]", "value": -2.57, "unit": "%"}, {"measurement": "Potency", "setting": "[7]", "value": "inactive"}]}
{"smiles": "CCC1(CC)C(=O)NC(=O)NC1=O", "values": [{"measurement": "outcome", "setting": "[4]", "value": "inactive"}, {"measurement": "outcome", "setting": "[2]", "value": "inactive"}, {"measurement": "outcome", "setting": "[3]", "value": "inactive"}, {"measurement": "Potency", "setting": "[10]", "value": "inactive"}, {"measurement": "Potency", "setting": "[14]", "value": "inactive"}, {"measurement": "Potency", "setting": "[11]", "value": "inactive"}]}
{"smiles": "CN(C)C(=S)SSC(=S)N(C)C", "values": [{"measurement": "Potency", "setting": "[1]", "value": "39.8 µM (active)"}, {"measurement": "Potency", "setting": "[11]", "value": "3.47 µM (active)"}, {"measurement": "Potency", "setting": "[5]", "value": "1.58 µM (active)"}]}
{"smiles": "CC(C)CC(=O)N[C@H](C(=O)N[C@H](C(=O)N[C@@H](CC(C)C)[C@@H](O)CC(=O)N[C@@H](C)C(=O)N[C@@H](CC(C)C)[C@@H](O)CC(=O)O)C(C)C)C(C)C", "note": "(Isovaleryl-VV[Sta]A[Sta]-OH)", "values": [{"measurement": "Potency", "setting": "[5]", "value": "inactive"}, {"measurement": "activity change, negative = inhibition", "setting": "[6]", "value": -12.9, "unit": "%"}]}
{"smiles": "CC(COc1ccccc1)NC(C)C(O)c1ccc(O)cc1", "note": "(stereo not given)", "values": [{"measurement": "Potency", "setting": "[5]", "value": "inactive"}, {"measurement": "Potency", "setting": "[6]", "value": "inactive"}]}
{"smiles": "CN1C(=O)CC(c2ccccc2)C1=O", "note": "(stereo not given)", "values": [{"measurement": "Potency", "setting": "[5]", "value": "inactive"}, {"measurement": "activity change, negative = inhibition", "setting": "[6]", "value": -27.2, "unit": "%"}]}
{"smiles": "CCC(=O)Oc1ccc2c(c1)CC[C@@H]1[C@@H]2CC[C@@]2(C)[C@H]1C[C@@H](OC(=O)CC)[C@@H]2OC(=O)CC", "values": [{"measurement": "Potency", "setting": "[5]", "value": "inactive"}, {"measurement": "Potency", "setting": "[6]", "value": "inactive"}]}
{"smiles": "C[C@]12CC[C@@H]3c4ccc(O)cc4CC[C@H]3[C@@H]1CC[C@@H]2OC(=O)CCC1CCCC1", "values": [{"measurement": "Potency", "setting": "[5]", "value": "inactive"}, {"measurement": "activity change, negative = inhibition", "setting": "[6]", "value": -19.7, "unit": "%"}]}
{"smiles": "CC(=O)O[C@H]1C[C@@H]2CC[C@@H]3[C@H](CC[C@@]4(C)[C@H]3C[C@H]([N+]3(C)CCCCC3)[C@@H]4OC(C)=O)[C@@]2(C)C[C@@H]1N1CCCCC1", "values": [{"measurement": "Potency", "setting": "[5]", "value": "inactive"}, {"measurement": "activity change, negative = inhibition", "setting": "[6]", "value": -7.24, "unit": "%"}]}
{"smiles": "COc1cc([C@H]2Oc3cc([C@H]4Oc5cc(O)cc(O)c5C(=O)[C@@H]4O)ccc3O[C@@H]2CO)ccc1O", "values": [{"measurement": "Potency", "setting": "[5]", "value": "inactive"}, {"measurement": "activity change, negative = inhibition", "setting": "[6]", "value": -12.9, "unit": "%"}]}
{"smiles": "CC(=O)OCC1=C(C(=O)O)N2C(=O)[C@@H](NC(=O)CSc3ccncc3)[C@H]2SC1", "values": [{"measurement": "Potency", "setting": "[5]", "value": "inactive"}, {"measurement": "Potency", "setting": "[6]", "value": "inactive"}]}
